# The supplement of paper PMC5641865, “A screen for kinase inhibitors identifies antimicrobial imidazopyridine aminofurazans as specific inhibitors of the Listeria monocytogenes PASTA kinase PrkA” (The Journal of Biological Chemistry, 2017)
# ± gives the standard deviation of the averaged measurements.
# Test system: Listeria monocytogenes 10403S
# Assay: growth inhibition relative to ceftriaxone-alone control; higher = stronger potentiation of ceftriaxone growth inhibition
# Details: 10 µM; ceftriaxone 1 ug/ml; 12 h
# 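Further: End-point A600 read in BHI broth at 37 °C with 2% DMSO, inhibition computed as (1 − OD with compound plus ceftriaxone ÷ OD with ceftriaxone only) × 100.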
row,SMILES,growth inhibition [%]
1,COc1cc(Nc2ncc(-c3ccccc3)o2)cc(OC)c1OC,1.14 ± 0.11
2,CCCN1CCC=C(c2ccc(Nc3nc(Nc4ccccc4C(N)=O)c4cc[nH]c4n3)c(C)c2)C1,-7.58 ± 1.9
3,CCn1cc(-c2ccnc3[nH]c(-c4cccc(CN(C)C)c4)cc23)c(-c2ccc(NC(=O)N(C)C)cc2)n1,26.7 ± 18
4,Cc1cc(C)c(/C=C2\C(=O)Nc3ccccc32)[nH]1 [Semaxanib (SU5416)],-4.38 ± 12
5,CO[C@@H](C(=O)N1Cc2[nH]nc(NC(=O)c3ccc(N4CCN(C)CC4)cc3)c2C1)c1ccccc1,45.2 ± 16
6,CCCN1CCCC(c2ccc(Nc3nc(Nc4cc(F)ccc4C(N)=O)c4cc[nH]c4n3)c(OC)c2)C1 (stereo not drawn),1.46 ± 6.2
7,Oc1c2ccccc2c2c3c(cccc13)N=N2,10.4 ± 10
8,COc1cc2nccc(Oc3ccc(NC(=O)C4(C(=O)Nc5ccc(F)cc5)CC4)cc3)c2cc1OC [XL-184 (Cabozantinib)],30.5 ± 5.4
9,CCN1CCC(CC(=O)Nc2n[nH]c3nnc(-c4cccc(F)c4F)cc23)CC1,7 ± 6.8
10,CCN(CC)CCCCNc1ncc2cc(-c3cc(OC)cc(OC)c3)c(NC(=O)NC(C)(C)C)nc2n1,23.2 ± 6.8
11,COc1cc2ncnc(Nc3ccc(F)c(Cl)c3)c2cc1NC(=O)/C=C/CN1CCCCC1,60 ± 55
12,Cc1ccc(C(=O)NC(C)C)cc1-c1ccc(C(=O)NCC2CC2)cc1,-1.2 ± 0.17
13,O=C(Nc1n[nH]c2cc(-c3ccc(F)cc3)ccc12)C1CC1,-9.6 ± 16
14,CN(C)C(=O)O[C@@H]1CN[C@@H](C#Cc2cc3ncnc(Nc4ccc(OCc5cccc(F)c5)c(Cl)c4)c3s2)C1,-5.56 ± 8.1
15,C=CC(=O)N1CCC[C@@H](n2nc(-c3ccc(Oc4ccccc4)cc3)c3c(N)ncnc32)C1,42.1 ± 24
16,NS(=O)(=O)c1ccc(N/N=C2\C(=O)Nc3ccc(C(=O)NCCCn4ccnc4)cc32)cc1,-3.24 ± 3.3
17,Nc1nonc1-c1nc2cnccc2n1C1CC1,-9.63 ± 4.1
18,c1ccc(-c2n[nH]cc2-c2ccnc(-c3ccc(OCCn4ccnc4)cc3)c2)nc1,-3.25 ± 8
19,Cn1cc(-c2ccc3nnc(Sc4ccc5ncccc5c4)n3n2)cn1,18 ± 20

row,SMILES,growth inhibition [%]
1,C[C@@H](Oc1cc(-n2cnc3ccc(OCC4CCN(C)CC4)cc32)sc1C(N)=O)c1ccccc1Cl,-2.37 ± 3
2,COc1ccccc1-c1cc(/C=C2\C(=O)Nc3ncc(Br)cc32)cc(Br)c1O,-8.54 ± 8.1
3,COc1cc(/C=N/Nc2ncnc3[nH]ncc23)ccc1O,6.52 ± 10
4,COc1ccccc1Nc1ncc(-c2ccccc2)o1,1.22 ± 3.5
5,CCCCCCCCCCCCc1ccc(S(=O)(=O)Nc2nncs2)cc1,93.5 ± 11
6,FC(F)(F)c1ccc(Nc2nc3ccc(Oc4ccnc(-c5ncc(C(F)(F)F)[nH]5)c4)cc3[nH]2)cc1 [Raf265 Derivative],49.3 ± 21
7,CN(c1ccc(NC(=O)Nc2ccc(OC(F)(F)F)cc2)cc1)c1ccnc(Nc2cccc(S(N)(=O)=O)c2)n1,-3.28 ± 2
8,CN(C)C1CCN(C(=O)c2ccc(NC(=O)Nc3ccc(-c4nc(N5CCOCC5)nc(N5CCOCC5)n4)cc3)cc2)CC1,22.7 ± 7.4
9,Fc1ccc(-c2ncn(C3CCNCC3)c2-c2ccnc(Oc3ccccc3)n2)cc1,-4.1 ± 5.5
10,Nc1nc(-c2cccc(Cl)c2)c(-c2ccc3ncccc3n2)s1,-7.03 ± 7.3
11,COc1ccc(-c2ccc3ncc4c(c3c2)n(-c2ccc(N3CCNCC3)c(C(F)(F)F)c2)c(=O)n4C)cn1,28.5 ± 9.7
12,COc1cccc(-c2cc(=O)c3ccccc3o2)c1N,6.7074 ± 0.0026
13,Cc1cc(C(C)Nc2ccccc2)c2nc(N3CCOCC3)cc(=O)n2c1 (stereo not drawn),24.3 ± 9.5
14,O=C(Nc1n[nH]c2nnc(-c3cccnc3)cc12)C1CC1,-0.393 ± 1.3
15,CS(=O)(=O)Nc1ccc(N/C=C2\C(=O)Nc3ccccc32)cc1,-14.6 ± 19
16,Nc1nccc(-c2c(-c3ccc(F)cc3)ncn2CCCN2CCOCC2)n1,-1.02 ± 0.073
17,OCc1ccc(-c2nc(-c3ccc4c(c3)OCO4)c(-c3ccccn3)[nH]2)cc1,7.68 ± 2.9
18,Cc1ccc(F)c(NC(=O)Nc2ccc(-c3cccc4[nH]nc(N)c34)cc2)c1 [Linifanib (ABT-869)],29.9 ± 19
19,CC(C)COC(=O)c1ccc2c(c1)/C(=C/Nc1ccc(S(N)(=O)=O)cc1)C(=O)N2,-6.41 ± 14
